Results published in PubChem BioAssay AID1259421 (Broad Institute, 2018).
Values joined by “and” are separate entries in the source; they are usually repeats but may differ in a detail not shown here. Equal values may be shown once. The campaign covered roughly 6,400 compounds. About 610 (9.5%) were called active. The full list was thinned out, with actives kept by preference. A number with no mark means an inactive call. Cut-off read from the data, not from the text of the source: active = activity change below about -70%; inconclusive = no clear call, values can overlap the other calls; inactive = above that.

assay: Toxoplasma gondii ME49Luc growth in HeLa cells, luciferase, no IFN-y, primary screen (AID 1259421); settings: T. gondii ME49Luc in HeLa, 72 h, active compounds read low, concentration not given here

| Structure (SMILES) | activity change, negative = inhibition |
| --- | --- |
| O=C(O)c1ccc2c3c1cccc3c(=O)n1c3ccccc3nc21 | 9.96% |
| CCNC(=O)[C@@H]1CCCN1C(=O)[C@H](CCCN=C(N)N)NC(=O)[C@H](CC(C)C)NC(=O)[C@@H](COC(C)(C)C)NC(=O)[C@H](Cc1ccc(O)cc1)NC(=O)[C@H](CO)NC(=O)[C@H](Cc1c[nH]c2ccccc12)NC(=O)[C@H](Cc1cnc[nH]1)NC(=O)C1CCC(=O)N1 (some centres undefined) | 9.62% |
| CC(=O)O[C@H]1C(=O)[C@@]2(C)C([C@H](OC(=O)c3ccccc3)[C@]3(O)C[C@H](OC(=O)[C@H](O)[C@@H](NC(=O)c4ccccc4)c4ccccc4)C(C)=C1C3(C)C)[C@]1(OC(C)=O)CO[C@@H]1C[C@@H]2O (some centres undefined) | -86.6% (active) and -77.4% (active) |
| O=C(NCCCN1CCOCC1)c1ccc(Cl)cc1 | 10.9% |
| C[C@H]1COc2c(C3(N)CC3)c(F)cc3c(=O)c(C(=O)O)cn1c23 | 14.1% |
| CC(C)=CCC[C@](C)(O)[C@H]1CC[C@]2(C)[C@@H]1[C@H](O)C[C@@H]1[C@@]3(C)CC[C@H](O)C(C)(C)[C@@H]3[C@@H](O)C[C@]12C | 8.14% |
| CCN1/C(=C/C(C)=O)Sc2ccc(OC)cc21 | 21% |
| CN(CCc1ccc(Cl)c(Cl)c1)CC(O)COc1ccc(NS(C)(=O)=O)cc1 (centres undefined) | -4.31% and -8.47% |
| NCC(=O)N1C[C@H](NC(=O)c2ccccc2)C[C@H]1C(=O)O | 17.6% |
| COc1ccc(Cl)cc1C(=O)NCCc1ccc(C(=O)O)cc1 | 10.3% |
| NCCCCN(Cc1nc2ccccc2[nH]1)[C@H]1CCCc2cccnc21 | 25.8% |
| OCc1cc2ncnc(Nc3ccc(O)c(Br)c3)c2cc1CO | -79.3% (active) |
| CCCCCCc1ccc(O)cc1O | 10.9% |
| CC(C)[C@H](CO)Nc1nc(Nc2ccc(C(=O)O)c(Cl)c2)c2ncn(C(C)C)c2n1 | 13% and 1.51% |
| COc1cccc2c1C(=O)c1c(O)c3c(c(O)c1C2=O)C[C@@](O)(C(=O)CO)C[C@@H]3OC1C[C@H](N)[C@H](O)[C@H](C)O1 (some centres undefined) | -87.6% (active) |
| COc1cc(OC)c2ccc(=O)oc2c1 | 1.05% |
| Cc1nc(N)sc1-c1ccnc(Nc2ccc(N3CCOCC3)cc2)n1 | -80.3% (active) |
| CCN(CC)CCN(Cc1ccc(-c2ccc(C(F)(F)F)cc2)cc1)C(=O)Cn1c(SCc2ccc(F)cc2)nc(=O)c2c1CCC2 | -77.9% (active) |
| COc1cccc2c1C(=O)c1c(O)c3c(c(O)c1C2=O)C[C@@](O)(C(=O)CO)C[C@@H]3O[C@H]1C[C@H](N)[C@H](O)[C@H](C)O1 | -78.1% (active) and -79.4% (active) |
